Test results as given in PubChem BioAssay AID492956 (The Scripps Research Institute Molecular Screening Center, 2010).
In all, about 340,000 compounds went through this assay and about 3,300 (0.97%) were called active.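 The calls were made as follows: active = inhibition above the mean over all tested compounds plus 3 SD (cut at about 30% in these data); inactive = the rest.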 Only a selection was taken, and actives are over-represented in it overall.

Biological target: Platelet-activating factor acetylhydrolase 2, cytoplasmic (Homo sapiens) (UniProt Q99487)
Assay: inhibition of cytoplasmic PAF acetylhydrolase 2 – biochemical, fluorescence polarization, human, primary screen (AID 492956);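 also: inhibitors block probe labeling of enzyme so polarization drops; 0% = enzyme with DMSO and 100% = wells lacking PAFAH2 protein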
Details: recombinant PAFAH2, FP-rhodamine activity probe, at 3.39 µM, hits give high values

inhibition, active:
O=C(COC(=O)C1CCCCC1)Nc1ccc([N+](=O)[O-])cc1 59.7%
CCC(C)(C)c1ccc(Oc2ccc(NC(=O)COC(=O)C3=COCCO3)cc2)cc1 55.4%
CC1CC1C(=O)OCC(=O)Nc1cccc(F)c1 (configuration not stated) 78.9%
COc1ccc(/C=N/N(C)C2=NS(=O)(=O)c3ccccc32)cc1OC 31.8%
O=c1oc(/C=C/c2ccccc2)nc2ccccc12 76.7%
CCCC1OC23CCCCC2C(C#N)(C#N)C1(C#N)C(=N)O3 (configuration not stated) 35.4%
O=C(COC(=O)c1ccc2ncsc2c1)Nc1ccc(Cl)cc1 81.4%
Cc1ccc(NC(=O)COC(=O)C2CC2)cc1S(=O)(=O)N1CCOCC1 77.5%
COc1cc(/C=C/C(=O)OCC(=O)NCCCc2ccccc2)ccc1O 48.4%
CCS(=O)(=O)c1ccc(O)c(NC(=O)COc2ccc(Cl)cc2)c1 75.6%
Nc1ccc(C(=O)OCC(=O)NC2CCCc3ccccc32)cc1[N+](=O)[O-] (configuration not stated) 56.6%
CC(=O)Nc1ccc(C(=O)OCC(=O)Nc2ccc([N+](=O)[O-])cc2C(F)(F)F)cc1 40.5%
Cc1ccc(/C=C/C(=O)OCC(=O)NCc2ccc(Cl)cc2)o1 53%
COc1ccccc1N1CC(O)=C(c2nc3ccccc3s2)C1=N 33.6%
CC(C)c1ccc(NC(=O)COC(=O)c2ccc(CN3CCCC3=O)cc2)cc1 85%
O=C1C(Cl)=C(Oc2ccccc2)C(=O)c2ccccc21 43.1%
O=C(NC1=CC(=O)c2ccccc2C1=O)c1ccccc1 45.2%
COCCNC(=O)Nc1ccc2nc(-c3ccco3)c(-c3ccco3)nc2c1 35.8%
COc1ccc(C(=O)OCC(=O)NCC2CCCCC2)cc1S(=O)(=O)N1CCCc2ccccc21 74.5%
Cc1c(C)c2c(OCC(=O)N[C@@H](C(=O)O)c3ccccc3)cc3c(c2oc1=O)CCC(C)(C)O3 90.8%

inhibition, inactive:
Cc1cc(=O)n(C)c(=O)n1CCCNc1ccccc1 -0.72%
CCc1ccc(N2CC(O)=C(c3nc4ccccc4c(=O)[nH]3)C2=N)cc1 -1.39%
Cc1nc([N+](=O)[O-])nn1C12CC3CC(CC(Br)(C3)C1)C2 4.57%
Cc1nc(N)nc(Cl)c1CCC1OCCO1 -3.02%
O=C(Cc1ccc([N+](=O)[O-])cc1)Nc1ccc(C(=O)N2CCOCC2)cc1 1.43%
O=C(COC(=O)Cc1ccc([N+](=O)[O-])cc1)NC1CCCCCC1 2.56%
COc1ccc(C(=O)n2nc(-c3ccc(Cl)cc3)nc2N)cc1OC 3.15%
O=C(COC(=O)CCc1ccc(S(=O)(=O)N2CCOCC2)cc1)Nc1cccc(Cl)c1 0.83%
COc1cccc(CNC(=O)C2CCN(S(=O)(=O)c3cccc4cccnc34)CC2)c1 -7.61%
Cc1c(Br)cc(C(=O)N2CCCCCC2)c(C)c1C 1.14%
O=C(COC(=O)c1ccccc1)c1ccc2c(c1)OCCO2 2.41%
COc1ccc(CCNC(=O)CN(C)S(=O)(=O)c2ccc3nc(C)sc3c2)cc1OC -0.36%
CC(=O)Nc1ccc(Nc2c([N+](=O)[O-])cc(S(C)(=O)=O)cc2[N+](=O)[O-])cc1 3.4%
CCN(C(=O)CSc1nnnn1-c1ccc(OC)cc1)C1CCS(=O)(=O)C1 (configuration not stated) 4.1%
C[C@H]1CCC(=O)N([C@H](CSc2ccccc2)Cc2ccccc2)CC1 4.65%
NC[C@H](Cc1ccccc1)NCCc1cc(C(F)(F)F)cc(C(F)(F)F)c1 -1.16%
O=S(=O)(NC1CC1)c1ccc(Cl)cc1 6.44%
COc1cc2c(C(=O)N3CCN(C)CC3)c(CSc3ccccc3)n(C)c2cc1Br -5.01%
Cc1oc2cc([N+](=O)[O-])c(O)c([N+](=O)[O-])c2c1C(=O)c1ccc(Br)cc1 8.04%
CCc1ccc(C2C(C#N)=C(N)N(N3CCOCC3)C3=C2C(=O)CC(C)(C)C3)s1 (configuration not stated) 0.28%
O=C(COC(=O)c1c(Cl)cccc1Cl)Nc1cccc(S(=O)(=O)NC2=NCCCCC2)c1 8.12%
COCCN(CCOC)c1nc(N)c2c(N)nc3c(c2c1C#N)CC(=O)N3Cc1ccc(Cl)cc1 5.58%
Cc1ccc(NC(=O)C2CC2)cc1S(=O)(=O)N1CCOCC1 -3.1%
CCOc1ccc(/C=C/C(=O)N(CC)CC(=O)NCc2cccs2)cc1OC 5.35%
COc1cc2c(cc1O)C(SC)=NC(C)(C)C2 4.6%
CC1CC(C)CN(c2ccc(S(=O)(=O)N3CCOCC3)cc2)C1 (configuration not stated) 13.7%
O=C(C1CCN(S(=O)(=O)Cc2ccccc2)CC1)N1CCCc2ccccc21 -7.5%
O=[N+]([O-])c1cccc(/C([O-])=C(/C(=S)Nc2ccccc2F)[n+]2ccccc2)c1 -4.94%
O=C(c1cccnc1)N(Cc1ccccc1)C(=O)c1cccnc1 3.92%
COc1ccccc1CNC(=O)COc1ccc(C)nc1[N+](=O)[O-] 4.79%
CC1=NNC(=O)C1Cc1c(Cl)cccc1Cl (configuration not stated) 5.21%
Cc1ccc(OCC(=O)Nc2cccc3c2CCCC3)cc1C -17.9%
CCOc1ccc(/C=C/C(=O)OCC(=O)c2ccccc2OC)cc1OC 6.36%
CCOC(=O)C1=C(c2ccccc2)O/C(=C(/C(=O)OC)C(F)(F)F)S1 1.19%
O=C1NC(c2ccc(-c3ccccc3[N+](=O)[O-])o2)C(C(=O)c2ccc(Cl)cc2)C(O)(C(F)(F)F)N1 (configuration not stated) 1.45%
CCOC(=O)c1cccc(NC(=O)CCn2nnc3ccccc32)c1 -12.2%
Clc1c(OCCCn2ccnc2)ccc2ccccc12 0.49%
N/C(Cc1ccc([N+](=O)[O-])cc1)=N\OC(=O)C1CCCCC1 18.1%
O=C(Cc1ccc(S(=O)(=O)N2CCOCC2)s1)NCCC(c1ccccc1)c1ccccc1 3.55%
O=C(NCc1ccc(F)cc1)C(c1ccccc1)N(C(=O)c1csnn1)C1CC1 (configuration not stated) 2.95%
S=C(NCc1ccco1)NCc1ccccc1Cl 2.25%
C[C@H](NC(=O)c1ccccc1Cl)C(=O)OCC(=O)N1CCN(c2ccccc2)CC1 -2.12%
CC(C)(C)c1ccccc1NC(=O)CN1C(=O)NC2(CCCC2)C1=O -2.59%
O=C(CCN1CCN(C/C=C/c2ccccc2)CC1)Nc1cccc(F)c1 -0.13%
COc1ccc(CNC(=O)[C@@H]2CC=C[C@@H]3CCN(C4CC4)C(=O)[C@@H]32)cc1 -6.96%
COc1ccc(S(=O)(=O)N2CN(CCc3ccc(OC)c(OC)c3)c3nc4ccccc4nc32)cc1 8.38%
COc1cc(/C=C/C(=O)OCC(=O)NC(=O)NCc2ccccc2)ccc1OCC#N -1.43%
CCCOc1ccc(NC(=O)CC2C(=O)N(C)C(=S)N2Cc2ccc3c(c2)OCO3)cc1 (configuration not stated) -2.75%
O=c1oc2ccccc2c(NC2CCCCC2)c1NS(=O)(=O)c1ccc(Cl)cc1 5.54%
O=C(Oc1cccc(NC2=NS(=O)(=O)c3ccccc32)c1)c1ccncc1 -0.09%
CCN(CC)CCn1c2ccc(Cl)cc2c2nc(C)sc21 -2.76%
CC(=O)N(C1=C(Cl)C(=O)c2ccccc2C1=O)c1ccc(C(=O)O)cc1 10.5%
COCCCN1C(=O)C(=O)/C(=C(/O)c2ccc(S(=O)(=O)N3CCOCC3)cc2)C1c1ccc(F)cc1 (configuration not stated) 1.52%
CCc1ccc(C(=O)COC(=O)c2ccco2)cc1 9.26%
CCc1cc(=O)oc2c(C)c(OCC(=O)N3CC[C@@]4(O)CCCC[C@H]4C3)ccc12 -2.6%
N/C(=N\OS(=O)(=O)c1cccc([N+](=O)[O-])c1)c1ccncc1 -0.37%
Cc1ccc(Cl)cc1NC(=O)COC(=O)CC(C)(C)C 6.71%
CCOc1ccc(NC(=O)COc2ccc(C(=O)NC3CCCc4ccccc43)cc2OC)cc1 (configuration not stated) -2.16%
Cc1cc(C)n(CCNCc2c(C(=O)N3C[C@@H](C)O[C@@H](C)C3)nc3ccc(Cl)cn23)n1 0.53%
O=C(NCc1ccccc1Cl)c1csc2c1CCCCC2 3.83%
O=S1(=O)C=C(SCCN2CCCC2)c2ccccc21 6.55%
CC(C)(C)OC(=O)C[C@@H]1C/C=C\C[C@H](CC(=O)N[C@@H](CO)Cc2ccccc2)C(=O)N[C@H](Cc2ccccc2)COC1=O -5.38%
CC(=O)Nc1cccc(C(=O)OCC(=O)NCc2cc(C)c(O)c(C)c2)c1 7.09%
Cc1ccc2c(c1)N(CC(=O)NCC1CCCO1)C(=O)CO2 (configuration not stated) 3.2%
CCN(CC)CCCN1C(=O)C(=O)/C(=C(/O)c2c(C)nc3ccccn23)C1c1ccc(C)o1 (configuration not stated) -8%
O=C(COC(=O)c1ccc(Cl)nc1)NCc1ccc2c(c1)OCO2 5.61%
Nc1nnnn1/N=C/c1cc([N+](=O)[O-])ccc1O -12.5%
CCCC(=O)N1CCC(CCC(=O)NC2CC2)CC1 2.54%
COc1ccccc1-c1cnn2c(N3CCOCC3)cc(C)nc12 -3.57%
CCO[C@@H]1OC(C(=O)NCc2nc3ccccc3[nH]2)=C[C@H](C2CCCCC2)[C@H]1CCCO -12.7%
COc1ccc(Cc2n[nH]c(=S)n2NC(=O)Nc2ccc(C)cc2)cc1 -2.45%
O=C(OCCN1C(=O)c2ccccc2C1=O)[C@@H]1CC(O)CN1S(=O)(=O)c1ccccc1[N+](=O)[O-] (some centres not stated) 3.85%
COc1cccc(NC(=O)CN(C)C(=O)/C=C/c2cc(OC)ccc2OC)c1 1.18%
CCC(=O)c1ccc(OCC(=O)OCC(=O)NC2CCCCCC2)cc1 1.93%
O=C(CNC(=O)c1ccc(Cl)cc1Cl)NCC(=O)Nc1ccccc1N1CCOCC1 7.59%
O=C(O)CSc1nccc2ccccc12 2.03%
C=CCOc1ccc(/C=C/C(=O)OCC(=O)NCC2CCCO2)cc1 (configuration not stated) 29.2%
